The panel holds about 83,000 compounds, 20% with a hit somewhere; the sample as a whole holds those more often.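 Note: values are percent growth. 100 is the growth of untreated cells, values between 100 and 0 indicate rising inhibition; between -100 and 0 indicates cell death.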 Activity calls are given as the source filed them. The calls were made as follows: active = growth percent below 10; inactive = the rest.
These compounds were tested on HCT-116 colon (assay: NCI-60 one-dose screen, 48 h (100 = growth as untreated, 0 = no growth, -100 = all killed)). Settings: 10 µM.

**Q.** With `COc1ccc(-c2ccc(/C=N/NC(=O)c3[nH]c4ccc(Br)cc4c3-c3ccccc3)s2)cc1` as the compound, how does the growth read?
**A.** 37.5% (inactive)

**Q.** For `CC1(c2ccccc2)NC(=O)N(CC(=O)Nc2ccc(C(=O)/C=C/c3ccc(Cl)cc3)cc2)C1=O` (stereo not given), which growth is on record?
**A.** -69.1% (active)

**Q.** Which growth does the source give for `O=c1[nH]c2ccccc2cc1CSc1ccc(Nc2nccc(-c3ccc4ccccc4c3)n2)cc1` here?
**A.** 26.2% (inactive)

**Q.** How did the growth turn out when `COC(=O)CC1CC1C1Cc2c(nc(N(C)S(C)(=O)=O)nc2C(C)C)-c2ccc(F)cc21` (stereo not given) was run?
**A.** 44.4% (inactive)

**Q.** For `COc1ccc(CN2[C@H](C(=O)NCCCCCCC(=O)NO)Cc3c([nH]c4ccccc34)[C@H]2C2CC2)cc1`, which growth is on record?
**A.** 2.09% (active)

**Q.** `O=C(CSc1nnc(-c2c[nH]c3ccccc23)n1-c1ccccc1)Nc1ccc(C(=O)/C=C/c2cccc([N+](=O)[O-])c2)cc1` was tested. Which growth did it give?
**A.** -54% (active)

**Q.** With `Cc1ccc(NCC(=O)Nn2c(COc3ccccc3)nc3ccccc3c2=O)cc1` as the compound, how does the growth read?
**A.** 85.1% (inactive)

**Q.** With `C/C(=C\CC/C=C(\C)CC/C=C(\C)CC[C@@H](O)C(C)(C)O)CC/C=C(\C)CC[C@@H](O)C(C)(C)O` as the compound, how does the growth read?
**A.** 10% (inactive)

**Q.** For `CCOC(=O)N/C(=C1/OCCN1C)[P+](c1ccccc1)(c1ccccc1)c1ccccc1`, which growth is on record?
**A.** 75.1% (inactive)

**Q.** How did the growth turn out when `COc1cccc(-c2ccc(/C=N/NC(=O)c3[nH]c4ccc(Br)cc4c3-c3ccccc3)o2)c1` was run?
**A.** -7.28% (active)

**Q.** How did the growth turn out when `Cn1cc(/C=N/Nc2cccc(Cl)n2)c2ccccc21` was run?
**A.** 33.3% (inactive)

**Q.** `O=C(CNc1nc(-c2ccccc2)cs1)Nc1ccc(Cl)cc1[N+](=O)[O-]` was tested. Which growth did it give?
**A.** -22.8% (active)

**Q.** `CCCCCCCCCCCCCCCCCCCC(=O)NCCc1c[nH]c2ccc(OC(=O)CCCC(=O)OCCOOCCOOCCOOCCOOCCOOCCOOCCOOCCOOCCOOCCOOCCOOCCOC)cc12` was tested. Which growth did it give?
**A.** 32.7% (inactive)

**Q.** How did the growth turn out when `COC[C@@H](CC(C)C)N=C1N/C(=C\c2ccc3ncsc3c2)C(=O)N1C` was run?
**A.** 14.5% (inactive)

**Q.** For `COc1ccccc1[C@H]1C(C(=O)c2ccc(O)cc2)C2(N[C@@H]1c1ccccc1)C(=O)Nc1ccc(Br)cc12` (stereo not given in full), which growth is on record?
**A.** 39.6% (inactive)

**Q.** How did the growth turn out when `COc1ccc(C(=O)Nc2ccc(-c3ccc4c(c3)NC(=O)/C4=C\c3ccc[nH]3)cc2)cc1` was run?
**A.** 36.4% (inactive)

**Q.** `O=C(Nc1ccncc1)c1ccc(-n2c(=O)[nH]c3ccccc3c2=O)cc1` was tested. Which growth did it give?
**A.** 99.1% (inactive)

**Q.** For `O=C(NO)c1ccc(-c2nc3ccc4[nH]ncc4c3c3c2CCCC3)cc1`, which growth is on record?
**A.** 2.92% (active)

Each compound was assayed on HCC-2998 colon in the same assay as above. Settings: 10 µM.

**Q.** `O=S(=O)(c1ccc(Cl)cc1)c1nc(-c2ccccc2)oc1S(=O)(=O)c1ccc(Cl)cc1` was tested. Which growth did it give?
**A.** 95.8% (inactive)

**Q.** With `O=[N+]([O-])c1ccc(-c2nc(-c3ccccc3)c(-c3ccccc3)n2-c2ccc(S(=O)(=O)Nc3ncccn3)cc2)cc1` as the compound, how does the growth read?
**A.** 42.9% (inactive)

**Q.** `Cc1cc(C(F)(F)F)ccc1C(=O)Nc1sc2c(c1C#N)CCC(=O)C2` was tested. Which growth did it give?
**A.** -10.6% (active)

**Q.** `Cc1ccn2c(C(=O)c3ccccc3)cc(-c3cc(-c4ccc(N(C)C)cc4)c(C#N)c(N)n3)c2c1` was tested. Which growth did it give?
**A.** 92% (inactive)

**Q.** Which growth does the source give for `COc1ccc2ncc(C#Cc3cncc(C(=O)Nc4ccc(CN5CCN(C)CC5)c(C(F)(F)F)c4)c3)n2n1` here?
**A.** -95.8% (active)

**Q.** With `CN1CCN(Cc2ccc(C(=O)Nc3cccc(Nc4ccc5cc(O)ccc5n4)c3)cc2C(F)(F)F)CC1` as the compound, how does the growth read?
**A.** -97.3% (active)

**Q.** With `O=C(c1ccc(Cl)cc1)C1[C@H](c2ccccc2Br)[C@@H](c2ccccc2)NC12C(=O)Nc1ccc(Cl)cc12` (stereo not given in full) as the compound, how does the growth read?
**A.** -0.337% (active)

**Q.** For `N#Cc1c(Cl)nc(SCc2ccc(F)cc2)nc1-c1ccc(F)cc1`, which growth is on record?
**A.** 111% (inactive)

**Q.** How did the growth turn out when `CC1=N/C(=C\c2ccc(N(C)C)cc2)C(=O)N1CCc1ccc(S(N)(=O)=O)cc1` was run?
**A.** 97.5% (inactive)

**Q.** `CC1(C)CC[C@]2(C(=O)O)CC[C@]3(C)C(=CC[C@@H]4[C@@]5(C)C/C(=C/c6ccncc6)[C@H](O)C(C)(C)[C@@H]5CC[C@]43C)[C@@H]2C1` was tested. Which growth did it give?
**A.** 49.1% (inactive)

**Q.** `Cc1ccc(/C=C/C(=O)c2ccc(NC(=O)CSc3nnc(-c4c[nH]c5ccccc45)n3-c3ccccc3)cc2)c(C)c1` was tested. Which growth did it give?
**A.** 74.1% (inactive)

**Q.** Which growth does the source give for `COC1=C[C@]23CCC(=O)N2CCc2cc4c(cc2[C@@H]3[C@@H]1OC(=O)CCCC(C)C)OCO4` here?
**A.** 21.8% (inactive)

**Q.** For `COC(=O)c1c(C(=O)OC)c2n(c1C)[C@@H]([C@@H](C)[C@H]1CC[C@H]3[C@@H]4CCC5=CC(=O)CC[C@]5(C)[C@H]4CC[C@]13C)SC2`, which growth is on record?
**A.** 45% (inactive)

**Q.** With `O=C(CNc1nc(-c2ccccc2)cs1)Nc1cccc([N+](=O)[O-])c1` as the compound, how does the growth read?
**A.** -99.8% (active)

**Q.** With `CN(C(=O)c1ccc(C(C)(C)C)cc1)c1sc2c(c1C#N)CCC(=O)C2` as the compound, how does the growth read?
**A.** -4.22% (active)

**Q.** Which growth does the source give for `Cc1cc(C)nc(NS(=O)(=O)c2ccc(N/C(N)=N/c3nccc(-c4ccccc4)n3)cc2)n1` here?
**A.** 85.3% (inactive)

**Q.** For `O=C(NO)c1ccc(Cn2ccc3c(Nc4ccccc4)ncnc32)cc1`, which growth is on record?
**A.** -30.1% (active)

**Q.** How did the growth turn out when `Cc1noc2c(Cc3ccccc3)nn(CC(=O)N/N=C/c3ccc(Br)cc3)c(=O)c12` was run?
**A.** 85.3% (inactive)

**Q.** `N#Cc1c(-c2ccc(F)cc2)nc(SCc2ccc([N+](=O)[O-])cc2)nc1N1CCOCC1` was tested. Which growth did it give?
**A.** 90.7% (inactive)

**Q.** `COc1ccc(-c2ccc(/C=N/NC(=O)c3[nH]c4ccc(Br)cc4c3-c3ccccc3)s2)cc1` was tested. Which growth did it give?
**A.** 112% (inactive)

**Q.** For `CC1(c2ccccc2)NC(=O)N(CC(=O)Nc2ccc(C(=O)/C=C/c3ccc(Cl)cc3)cc2)C1=O` (stereo not given), which growth is on record?
**A.** -99.1% (active)

**Q.** How did the growth turn out when `O=c1[nH]c2ccccc2cc1CSc1ccc(Nc2nccc(-c3ccc4ccccc4c3)n2)cc1` was run?
**A.** 63.5% (inactive)

**Q.** Which growth does the source give for `COC(=O)CC1CC1C1Cc2c(nc(N(C)S(C)(=O)=O)nc2C(C)C)-c2ccc(F)cc21` (stereo not given) here?
**A.** 101% (inactive)

**Q.** With `COc1ccc(CN2[C@H](C(=O)NCCCCCCC(=O)NO)Cc3c([nH]c4ccccc34)[C@H]2C2CC2)cc1` as the compound, how does the growth read?
**A.** -36.7% (active)

**Q.** How did the growth turn out when `O=C(CSc1nnc(-c2c[nH]c3ccccc23)n1-c1ccccc1)Nc1ccc(C(=O)/C=C/c2cccc([N+](=O)[O-])c2)cc1` was run?
**A.** 62.7% (inactive)

**Q.** How did the growth turn out when `Cc1ccc(NCC(=O)Nn2c(COc3ccccc3)nc3ccccc3c2=O)cc1` was run?
**A.** 95.7% (inactive)

**Q.** `C/C(=C\CC/C=C(\C)CC/C=C(\C)CC[C@@H](O)C(C)(C)O)CC/C=C(\C)CC[C@@H](O)C(C)(C)O` was tested. Which growth did it give?
**A.** 31.7% (inactive)

**Q.** `CCOC(=O)N/C(=C1/OCCN1C)[P+](c1ccccc1)(c1ccccc1)c1ccccc1` was tested. Which growth did it give?
**A.** 60.4% (inactive)

**Q.** How did the growth turn out when `COc1cccc(-c2ccc(/C=N/NC(=O)c3[nH]c4ccc(Br)cc4c3-c3ccccc3)o2)c1` was run?
**A.** 11.8% (inactive)

**Q.** With `Cn1cc(/C=N/Nc2cccc(Cl)n2)c2ccccc21` as the compound, how does the growth read?
**A.** 48.5% (inactive)

**Q.** Which growth does the source give for `O=C(CNc1nc(-c2ccccc2)cs1)Nc1ccc(Cl)cc1[N+](=O)[O-]` here?
**A.** -93.4% (active)

**Q.** For `CCCCCCCCCCCCCCCCCCCC(=O)NCCc1c[nH]c2ccc(OC(=O)CCCC(=O)OCCOOCCOOCCOOCCOOCCOOCCOOCCOOCCOOCCOOCCOOCCOOCCOC)cc12`, which growth is on record?
**A.** 87.8% (inactive)

**Q.** How did the growth turn out when `COC[C@@H](CC(C)C)N=C1N/C(=C\c2ccc3ncsc3c2)C(=O)N1C` was run?
**A.** 5.06% (active)

**Q.** How did the growth turn out when `COc1ccccc1[C@H]1C(C(=O)c2ccc(O)cc2)C2(N[C@@H]1c1ccccc1)C(=O)Nc1ccc(Br)cc12` (stereo not given in full) was run?
**A.** -38.6% (active)

**Q.** With `COc1ccc(C(=O)Nc2ccc(-c3ccc4c(c3)NC(=O)/C4=C\c3ccc[nH]3)cc2)cc1` as the compound, how does the growth read?
**A.** 31.3% (inactive)

**Q.** For `O=C(Nc1ccncc1)c1ccc(-n2c(=O)[nH]c3ccccc3c2=O)cc1`, which growth is on record?
**A.** 107% (inactive)

**Q.** Which growth does the source give for `O=C(NO)c1ccc(-c2nc3ccc4[nH]ncc4c3c3c2CCCC3)cc1` here?
**A.** -67.4% (active)

Source: PubChem BioAssay (NCI)
